Screening results from PubChem.
A selection: hits, their analogues and other compounds. The true share with any hit is near 4.3%.
GLP-1R inv ag = inverse agonists of human GLP-1 receptor; HEK293 GLP-1R CRE-luciferase, luminescence, 24 h; GLP-1R form is constitutively active; Potency, µM (titrated, usually from 38.3 µM), hits mostly inhibitors; actives 1.6% (n = 410,000); AID 624417; further: nearly all actives have a fitted effect of over 55% in size
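Inverse agonists were sought by their lowering of basal cAMP reporter luciferase output in HEK293 cells stably carrying constitutively active human GLP-1R, after 24 h compound treatment.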
DRD3 antagonist = D3 dopamine receptor (human) antagonism; P35462; D3R cells, DiscoveRx beta-arrestin luminescence, antagonist mode; stronger effect = lower value; max response, negative = inhibition, %; actives 2.5% (n = 360,000); AID 652054; in the data active means max response below about -50%; inconclusive means no clear call, values can overlap the other calls
Target sequence (P35462 whole entry, looked up): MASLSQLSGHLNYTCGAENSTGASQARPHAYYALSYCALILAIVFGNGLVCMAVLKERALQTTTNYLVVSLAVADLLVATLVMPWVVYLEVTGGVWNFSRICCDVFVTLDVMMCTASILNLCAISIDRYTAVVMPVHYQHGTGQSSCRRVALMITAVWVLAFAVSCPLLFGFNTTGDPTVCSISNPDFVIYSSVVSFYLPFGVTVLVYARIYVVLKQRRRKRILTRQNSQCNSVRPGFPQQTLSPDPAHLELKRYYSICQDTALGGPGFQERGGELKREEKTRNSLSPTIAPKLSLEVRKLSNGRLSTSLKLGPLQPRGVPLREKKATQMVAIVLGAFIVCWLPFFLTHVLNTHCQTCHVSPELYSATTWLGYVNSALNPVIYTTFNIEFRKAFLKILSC
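Cells expressing the human receptor were seeded at 1500 cells/well, incubated overnight at 37 degrees C in 5% CO2, then exposed to library compounds with dopamine controls for 90 minutes at 37 degrees C before luminescent detection.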
GLP1R ag = activates the human GLP-1 receptor; Potency, µM (titrated, usually from 45.6 µM), usual class: activators; AID 624172; actives 0.007% (n = 380,000); HEK293 GLP-1R CRE-luciferase, luminescence, 4-6 h; cells express a hypersensitive GLP-1R form
DRD3 agonist = activates the human D3 dopamine receptor | actives 0.58% (n = 410,000) | P35462 | max activation, % | D3R DiscoveRx beta-arrestin cells, luminescence, 90 min | AID 652048; in the data active means max activation above about 30%
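Agonist-mode cell screen: cells plated at 1500/well and incubated overnight at 37 °C, then exposed to library compounds for 90 min at 37 °C. Detection reagent was added for 30–60 min at room temperature, and luminescence was read.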
A number is an active result; 0 = inactive; ? = inconclusive; - = not tested or not shown. Unless noted, the call rests on the fitted dose curve; in most records, active means well fitted curve in the direction sought with a large enough effect; inconclusive means small, poorly fitted or top-dose-only effect, or another doubt; inactive means no such curve, though single readings can be large; an effect the other way counts as inactive or inconclusive.

SMILES	GLP-1R inv ag	DRD3 antagonist	GLP1R ag	DRD3 agonist
CC(=O)N=C1C=CC(=CN(O)C(C)(C)Cc2ccccc2)C=C1	0	-54	0	0
CCc1ccc(NC(=O)C(C)OC(=O)c2ccc(NS(=O)(=O)c3ccc(C)c([N+](=O)[O-])c3)cc2)cc1 (centres undefined)	0	-53	0	0
Cc1[nH]n(-c2ccccc2)c(=O)c1C=Nc1ccc2[nH]c(=O)[nH]c2c1	0	0	0	0
O=c1[nH]c(SCc2ccccc2Cl)nc2c1CCCC2	0	0	0	30.5
Cc1cccc(/C=N\Nc2cn[nH]c(=O)c2Cl)c1	0	-82	0	0
CC(C)c1ccc(/C=C2\SC(=S)N(CCC(=O)NCCCn3ccnc3)C2=O)cc1	2.5µM	0	0	0
S=c1[nH]nc(-c2ccco2)n1-c1cccc2ccccc12	0	-74	0	0
CC(NC(=O)/C(C#N)=C/c1ccco1)c1ccccc1 (centres undefined)	0	0	0	0
CCc1ccccc1NC(=O)Nc1nnc(N(CC)c2ccccc2)s1	0	-	-	0
FC(F)(F)c1ccc2c(c1)ncc1c(-c3ccccc3)nn(-c3ccccc3)c12	0	-	0	0
O=C(NCc1ccco1)c1cccc2c(-c3ccc(F)c(F)c3)coc12	0	0	?	0
CCN(CC)C(=O)c1sc2c(c1C)c(=O)n(-c1ccc(C)c(C)c1)c(=O)n2Cc1cccc(Cl)c1	5µM	-	-	0
CC(C)C[C@H]1COc2cc(N3CCN(Cc4ccccc4F)CC3)ccc2S(=O)(=O)N1	0	-66	0	0
COc1cc2c(cc1O)CCN[C@@]21CS[C@H]2c3c(OC(C)=O)c(C)c4c(c3C(COC1=O)N1C2C2c3c(cc(C)c(OC)c3O)CC([C@@H]1O)N2C)OCO4 (some centres undefined)	-	-	0	-
COc1ccc(/C=N/Nc2ncccc2[N+](=O)[O-])c(OC)c1	0	-54	0	0
CCOC(=O)C1CCCN(Cc2ccc(O)c(OC)c2)C1 (centres undefined)	0	?	0	0
Cc1cc(C(F)F)n2nc(C(=O)Nc3ccc(F)cc3F)nc2n1	0	-54	0	0
Cc1ccc(CCNC(=O)c2ccc(Cn3c(=O)c4cccn4c4cccnc43)cc2)cc1	0	-	-	0
S=C(NCc1cccs1)Nc1cc(Cl)cc(Cl)c1	8.91µM	0	0	0
COC(=O)c1cn(C(=O)c2ccc(C)cc2C)c2ccccc12	5.01µM	0	0	0
CCOC(=O)CCS(=O)(=O)c1nc(-c2ccccc2)cc(C(F)(F)F)n1	0	-51	0	0
CCCCCNCc1ccc(Br)cc1	0	?	0	0
COc1cc(NC(=O)c2cnc(N)s2)cc(C(=O)Nc2cccc(C(F)(F)F)c2)c1	13µM	0	0	0
COc1ccc(-c2cc(C3CCN(Cc4ccc([N+](=O)[O-])cc4)CC3)[nH]n2)cc1	?	0	0	0
Cn1cnnc1Sc1ccc(C(F)(F)F)cc1[N+](=O)[O-]	6.3µM	0	0	0
SMILES	GLP-1R inv ag	DRD3 antagonist	GLP1R ag	DRD3 agonist
O=C(N/N=C/c1cc([N+](=O)[O-])ccc1O)c1ccc2c(c1)OCCO2	?	-63.6	0	0
C[C@H](CO)N1C[C@H](C)[C@H](CN(C)Cc2ccccc2)Oc2ccc(NC(=O)Nc3ccc(F)cc3)cc2C1=O	11µM	0	0	0
CCc1ccccc1NNC(=O)c1snnc1C	10µM	0	0	0
COc1cc([N+](=O)[O-])cc(/C=N/NC(=O)c2cc(-c3ccccc3)nc3ccccc23)c1O	?	0	0	0
Cc1ccc(Nc2nnc(SCC(=O)Nc3cccc(S(=O)(=O)N4CCCCC4)c3)s2)cc1	?	0	0	0
Cc1ccc(C(=O)N2CCCCC2CCN2CCCCC2)cc1 (centres undefined)	0	-	-	0
Cc1oc(-c2ccc(Cl)cc2)nc1CSc1nc2ncccc2[nH]1	0	-	-	0
Cn1cc(/C=N/Nc2ccccc2)c2ccccc21	11µM	0	0	0
C/C(=N\NC(=O)CN(c1ccccc1)S(C)(=O)=O)c1ccccc1O	5.01µM	0	0	0
CCOC(=O)c1sc(NC(=O)c2cc(-c3ccccc3C)nc3ccccc23)c(C#N)c1C	?	0	0	33
COc1ccc(-c2noc(CCC(=O)NC3CCCCC3)n2)cc1	0	0	0	0
CCOc1ccc(S(=O)(=O)NCC(c2ccco2)S(=O)(=O)c2cccs2)cc1 (centres undefined)	0	-	-	0
CCOC(=O)C1=C(C)N=c2s/c(=C\c3ccc(OC(C)=O)c(OCC)c3)c(=O)n2C1/C=C/c1ccccc1 (centres undefined)	?	-56	0	0
